From PubChem BioAssay (NCI)
About 83,000 compounds went through this panel and 20% of them were active in at least one assay; those are over-represented in the sample as a whole.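 Each cell line was grown in a 96-well plate and treated with one concentration of compound for 48 hours. Values below 10 were considered active.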 Active and inactive are the calls of the source.

test system: NCI-H460 lung; experiment: NCI-60 one-dose screen, 48 h (100 = growth as untreated, 0 = no growth, -100 = all killed); conditions: 10 µM unless noted

SMILES | growth
COc1ccc(N=C2CSc3nnc(-c4cc(F)c(Cl)cc4Cl)n3N2)cc1 | -63.2% (active)
Nc1c(C(=O)Nc2cccc(Cl)c2)sc2nc3c(cc12)C(=O)CCC3 | 10.3% (inactive)
COc1ccc(CNc2c3ccccc3nc3ccc(OC)cc23)cc1 | 6.48% (active)
CCOC(=O)c1cc(C(=O)OCC)c(C)nc1C | 111% (inactive)
NC(=O)N/N=C\c1ccc([N+](=O)[O-])o1 | 105% (inactive)
Cc1ccc(NC(=O)c2sc3nc4c(cc3c2N)C(=O)CCC4)cc1Cl | 106% (inactive)
COc1ccc(-n2c(COc3ccc(F)cc3)n[nH]c2=S)cc1 | 110% (inactive)
COc1ccccc1-[n+]1cc(-c2ccc(-c3ccccc3)cc2)n2c1CCCCC2 | 7.28% (active)
Nc1cc(C(=O)O)cc(C(=O)O)c1 | 112% (inactive)
CN(C)c1nc(-c2cccs2)n2nc(-c3ccco3)cc2n1 | 98.4% (inactive)
O=C(Nc1cccc(-n2ccc3c(NC(=O)c4ccccc4)nccc32)c1)c1ccc(N2CCOCC2)c(C(F)(F)F)c1 | 9.44% (active)
CNC(=O)c1c(NC(=O)c2ccc(C(C)C)cc2)sc2c1CCC(=O)C2 | 7.34% (active)
CC(CN1CCN(CC(C)Nc2ccnc3cc(Cl)ccc23)CC1)Nc1ccnc2cc(Cl)ccc12 (stereo not drawn) | -30.4% (active)
Cc1c2c(cc3c1[nH]c1ccccc13)C=NCC2 | 95.5% (inactive)
CC(C)c1ccc2c(c1)CCC1C2CCCC1(C)NCc1ccccc1 (stereo not drawn) | 71.3% (inactive)
CC1(C)OC2OC3C(CN)OC(c4ccccc4)OC3C2O1 (stereo not drawn) | 124% (inactive)
O=C1Nc2ccc(Br)cc2/C1=N/c1nc(-c2ccccc2)cs1 | 90.9% (inactive)
CS(=O)(=O)c1ccc(C(=O)N/N=C/c2ccccc2Cl)cc1 | 101% (inactive)
Cc1ccc(Nc2cccc3ccccc23)cc1 | 103% (inactive)
CCCCc1nc(Cl)c(C2CC(c3ccc(S(N)(=O)=O)cc3)=NN2c2ccc(C#N)cc2)[nH]1 (stereo not drawn) | 95.5% (inactive)

SMILES | growth
O/N=C1\c2ccccc2-c2ccc(Br)cc21 | 106% (inactive)
CCN(CC)CCCC(C)Nc1c(-c2ccccc2)cnc2cc(Cl)ccc12 (stereo not drawn) | 76.4% (inactive)
OC(COCc1ccccc1)COCc1ccccc1 | 112% (inactive)
O=C(CC(=O)c1cccc(Cl)c1)c1cccc(Cl)c1 | 21.6% (inactive)
O=C1CCCN1C1CCN2CCCc3cccc1c32 (stereo not drawn) | 110% (inactive)
CC(C)(C)[Si](C)(C)OC1[C@@H](CNC(N)=O)O[C@@H](n2cnc3c(NC(=O)Nc4ccccc4)ncnc32)[C@H]1O[Si](C)(C)C(C)(C)C (stereo partly drawn) | 5.08% (active)
NC(CCC(=O)NC(CS)C(=O)NCC(=O)O)C(=O)O (stereo not drawn) | 106% (inactive)
C/C(=N\NC(=O)CSc1nc2ccccc2c(=O)n1CCc1ccc(S(N)(=O)=O)cc1)c1ccc(Br)cc1 | 30.8% (inactive)
CC(C)CCSc1nc(Nc2ccccc2)c(C#N)c(-c2ccc(F)cc2)n1 | 6.55% (active)
CCOC(=O)C1OC2(CCCC2)OC1C(=O)OCC (stereo not drawn) | 116% (inactive)
CS(=O)(=O)c1ccc(C(=O)N/N=C/c2ccccc2O)cc1 | 14.1% (inactive)
O=C(NCCN1CCCC1)n1cc(-c2ccncc2)c(-c2cc(O)cc(Cl)c2)n1 | 99.2% (inactive)
C[C@@H]1N=C(c2ccc3ccccc3c2)Nc2nc3ccccn3c2C1=O | 15.2% (inactive)
CNCCCn1c2c(c3ccc(Cl)cc3c1=O)C(=O)c1cc(OC)cnc1-2 | -77.3% (active)
CC(=O)Oc1ccccc1C(=O)Nc1ncc([N+](=O)[O-])s1 | 13.4% (inactive)
O=C1/C(=C/c2ccccc2)SC(=Nc2ccccc2)N1Nc1ccccc1 | -25.2% (active)
Oc1c(C(Nc2cccc3ccccc23)c2ccccc2)ccc2cccnc12 (stereo not drawn) | 5.7% (active)
COc1ccc(CC2c3cc(OC)c(OC)cc3CC[N+]2(C)CCC(=O)OCCCCCOC(=O)CC[N+]2(C)CCc3cc(OC)c(OC)cc3C2Cc2ccc(OC)c(OC)c2)cc1OC (stereo not drawn) | 100% (inactive)
CCn1c(Cc2ccccc2Nc2c(Cl)cccc2Cl)nnc1SCC(=O)Nc1ccccc1C(F)(F)F | 95.8% (inactive)

test system: NCI-H522 lung; experiment: as above; conditions: 10 µM unless noted

SMILES | growth
COc1ccc(N=C2CSc3nnc(-c4cc(F)c(Cl)cc4Cl)n3N2)cc1 | -27.7% (active)
Nc1c(C(=O)Nc2cccc(Cl)c2)sc2nc3c(cc12)C(=O)CCC3 | 14.6% (inactive)
COc1ccc(CNc2c3ccccc3nc3ccc(OC)cc23)cc1 | 26.2% (inactive)
CCOC(=O)c1cc(C(=O)OCC)c(C)nc1C | 103% (inactive)
NC(=O)N/N=C\c1ccc([N+](=O)[O-])o1 | 95.8% (inactive)
Cc1ccc(NC(=O)c2sc3nc4c(cc3c2N)C(=O)CCC4)cc1Cl | 96.1% (inactive)
COc1ccc(-n2c(COc3ccc(F)cc3)n[nH]c2=S)cc1 | 90.3% (inactive)
COc1ccccc1-[n+]1cc(-c2ccc(-c3ccccc3)cc2)n2c1CCCCC2 | -12% (active)
Nc1cc(C(=O)O)cc(C(=O)O)c1 | 91% (inactive)
CN(C)c1nc(-c2cccs2)n2nc(-c3ccco3)cc2n1 | 96.2% (inactive)
O=C(Nc1cccc(-n2ccc3c(NC(=O)c4ccccc4)nccc32)c1)c1ccc(N2CCOCC2)c(C(F)(F)F)c1 | -22.8% (active)
CNC(=O)c1c(NC(=O)c2ccc(C(C)C)cc2)sc2c1CCC(=O)C2 | -26.3% (active)
CC(CN1CCN(CC(C)Nc2ccnc3cc(Cl)ccc23)CC1)Nc1ccnc2cc(Cl)ccc12 (stereo not drawn) | -29.4% (active)
Cc1c2c(cc3c1[nH]c1ccccc13)C=NCC2 | 75.1% (inactive)
CC(C)c1ccc2c(c1)CCC1C2CCCC1(C)NCc1ccccc1 (stereo not drawn) | 9.67% (active)
CC1(C)OC2OC3C(CN)OC(c4ccccc4)OC3C2O1 (stereo not drawn) | 99% (inactive)
O=C1Nc2ccc(Br)cc2/C1=N/c1nc(-c2ccccc2)cs1 | 71.4% (inactive)
CS(=O)(=O)c1ccc(C(=O)N/N=C/c2ccccc2Cl)cc1 | 96.4% (inactive)
Cc1ccc(Nc2cccc3ccccc23)cc1 | 68.4% (inactive)
CCCCc1nc(Cl)c(C2CC(c3ccc(S(N)(=O)=O)cc3)=NN2c2ccc(C#N)cc2)[nH]1 (stereo not drawn) | 68% (inactive)

SMILES | growth
O/N=C1\c2ccccc2-c2ccc(Br)cc21 | 95.8% (inactive)
CCN(CC)CCCC(C)Nc1c(-c2ccccc2)cnc2cc(Cl)ccc12 (stereo not drawn) | 50.1% (inactive)
OC(COCc1ccccc1)COCc1ccccc1 | 100% (inactive)
O=C(CC(=O)c1cccc(Cl)c1)c1cccc(Cl)c1 | 38.5% (inactive)
O=C1CCCN1C1CCN2CCCc3cccc1c32 (stereo not drawn) | 84.2% (inactive)
CC(C)(C)[Si](C)(C)OC1[C@@H](CNC(N)=O)O[C@@H](n2cnc3c(NC(=O)Nc4ccccc4)ncnc32)[C@H]1O[Si](C)(C)C(C)(C)C (stereo partly drawn) | 63.8% (inactive)
NC(CCC(=O)NC(CS)C(=O)NCC(=O)O)C(=O)O (stereo not drawn) | 98.3% (inactive)
C/C(=N\NC(=O)CSc1nc2ccccc2c(=O)n1CCc1ccc(S(N)(=O)=O)cc1)c1ccc(Br)cc1 | 62.5% (inactive)
CC(C)CCSc1nc(Nc2ccccc2)c(C#N)c(-c2ccc(F)cc2)n1 | 61% (inactive)
CCOC(=O)C1OC2(CCCC2)OC1C(=O)OCC (stereo not drawn) | 90.5% (inactive)
CS(=O)(=O)c1ccc(C(=O)N/N=C/c2ccccc2O)cc1 | 15.1% (inactive)
O=C(NCCN1CCCC1)n1cc(-c2ccncc2)c(-c2cc(O)cc(Cl)c2)n1 | 98.6% (inactive)
C[C@@H]1N=C(c2ccc3ccccc3c2)Nc2nc3ccccn3c2C1=O | 29.4% (inactive)
CNCCCn1c2c(c3ccc(Cl)cc3c1=O)C(=O)c1cc(OC)cnc1-2 | 10.1% (inactive)
CC(=O)Oc1ccccc1C(=O)Nc1ncc([N+](=O)[O-])s1 | -15.9% (active)
O=C1/C(=C/c2ccccc2)SC(=Nc2ccccc2)N1Nc1ccccc1 | -5.53% (active)
Oc1c(C(Nc2cccc3ccccc23)c2ccccc2)ccc2cccnc12 (stereo not drawn) | 16.1% (inactive)
COc1ccc(CC2c3cc(OC)c(OC)cc3CC[N+]2(C)CCC(=O)OCCCCCOC(=O)CC[N+]2(C)CCc3cc(OC)c(OC)cc3C2Cc2ccc(OC)c(OC)c2)cc1OC (stereo not drawn) | 86.1% (inactive)
CCn1c(Cc2ccccc2Nc2c(Cl)cccc2Cl)nnc1SCC(=O)Nc1ccccc1C(F)(F)F | 55.5% (inactive)
